These results are taken from PubChem BioAssay (EPA / NIEHS).

Common to all, as to conditions: mRNA level, 48 h; actives raise or lower the signal
Read-out in assay [1]: Glutathione S-Transferase (GSTA2), GSTA2 (gene 2939)
Put plainly: LTEA_HepaRG_GSTA2: Life Technologies and Expression Analysis (LTEA) Assay for Glutathione S-Transferase (GSTA2) using HepaRG (AID 2283497). Summed up:
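Differentiated human HepaRG cells were exposed in duplicate for 48 h in serum-free induction medium, 8 points from 100 uM top in half-log steps, 0.5% DMSO. GSTA2 mRNA was measured by TaqMan qRT-PCR, normalized to ACTB, GAPDH and POLR2A; bidirectional fit versus DMSO.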

Read-out in assay [2]: Glutamate-cysteine ligase catalytic (GCLC), GCLC (gene 2729)
Put plainly: LTEA_HepaRG_GCLC: Life Technologies and Expression Analysis (LTEA) Assay for Glutamate-cysteine ligase catalytic (GCLC) using HepaRG (AID 2283498). In outline: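 Differentiated HepaRG cells exposed 48 h in serum-free induction medium, eight-point half-log series topping at 100 uM in 0.5% DMSO, duplicates. GCLC mRNA by qRT-PCR normalized to ACTB, GAPDH and POLR2A, fitted bidirectionally versus DMSO.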

Read-out in assay [3]: Glutamate-cysteine ligase regulatory (GCLM), GCLM (gene 2730)
Put plainly: LTEA_HepaRG_GCLM: Life Technologies and Expression Analysis (LTEA) Assay for Glutamate-cysteine ligase regulatory (GCLM) using HepaRG (AID 2283500). Summed up: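 Human liver HepaRG cultures receive test chemicals for 48 hours at up to 100 uM in 0.5% DMSO. GCLM expression is measured by qRT-PCR and analysed for increases or decreases against vehicle.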

Read-out in assay [4]: Glutathione S-transferase M3 (GSTM3), GSTM3 (gene 2947)
Put plainly: LTEA_HepaRG_GSTM3: Life Technologies and Expression Analysis (LTEA) Assay for Glutathione S-transferase M3 (GSTM3) using HepaRG (AID 2283501). Summed up:
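Changes in GSTM3 expression, an oxidative-stress marker, were scored by bidirectional curve fitting against 0.5% DMSO vehicle. Human HepaRG cultures received chemicals for 48 h in duplicate, highest concentration 100 uM with half-log dilutions.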

Read-out in assay [5]: Heat shock 70 kDa protein 1 (HSPA1A), gene 3303
Put plainly: LTEA_HepaRG_HSPA1A: Life Technologies and Expression Analysis (LTEA) Assay for Heat shock 70 kDa protein 1 (HSPA1A) using HepaRG (AID 2283502). Summed up:
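HSPA1A induction in human HepaRG liver cells is measured after 48 h of chemical treatment (100 uM maximum, 0.5% DMSO vehicle). Expression comes from qRT-PCR normalized to endogenous controls.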

Read-out in assay [6]: 3-Hydroxy-3-Methylglutaryl-CoA Synthase 2 (HMGCS2), HMGCS2 (gene 3158)
Put plainly: LTEA_HepaRG_HMGCS2: Life Technologies and Expression Analysis (LTEA) Assay for 3-Hydroxy-3-Methylglutaryl-CoA Synthase 2 (HMGCS2) using HepaRG (AID 2283504). In outline: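 Expression of HMGCS2 in human HepaRG liver cells is measured by qRT-PCR 48 h after dosing (highest 100 uM, half-log series, 0.5% DMSO). Values come from bidirectional concentration-response fitting with DMSO as baseline.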

Read-out in the next assay: HGF (gene 3082)
Put plainly: LTEA_HepaRG_HGF: Life Technologies and Expression Analysis (LTEA) Assay for Hepatocyte Growth Facto (HGF) using HepaRG (AID 2283505). Summed up:
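Gain or loss of HGF mRNA in human HepaRG liver cells after 48 h chemical exposure; eight concentrations up to 100 uM with 0.5% DMSO vehicle, quantified by TaqMan qRT-PCR.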

Read-out in assay [7]: Insulin Like Growth Factor 1 (IGF1), IGF1 (gene 3479)
Put plainly: LTEA_HepaRG_IGF1: Life Technologies and Expression Analysis (LTEA) Assay for Insulin Like Growth Factor 1 (IGF1) using HepaRG (AID 2283506). In outline:
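Using human HepaRG liver cells, IGF1 transcript induction or suppression is measured 48 h after dosing across eight concentrations capped at 100 uM. Values derive from bidirectional concentration-response fitting with DMSO as baseline.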

Read-out in assay [8]: Intercellular Adhesion Molecule 1 (ICAM1), ICAM1 (gene 3383)
Put plainly: LTEA_HepaRG_ICAM1: Life Technologies and Expression Analysis (LTEA) Assay for Intercellular Adhesion Molecule 1 (ICAM1) using HepaRG (AID 2283507). Summed up:
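Gain or loss of transcript in HepaRG hepatic cells is quantified by qRT-PCR after 48 h chemical exposure (up to 100 uM, half-log steps), with DMSO as baseline.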

Read-out in assay [9]: Insulin-like growth factor-binding protein 1 (IGFBP1), IGFBP1 (gene 3484)
Put plainly: LTEA_HepaRG_IGFBP1: Life Technologies and Expression Analysis (LTEA) Assay for Insulin-like growth factor-binding protein 1 (IGFBP1) using HepaRG (AID 2283508). Summed up:
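mRNA induction or loss was quantified by qRT-PCR after 48 h chemical exposure of human HepaRG cells, with 0.5% DMSO as vehicle and baseline. Concentration-response over eight points up to 100 uM.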

Read-out in assay [10]: Interleukin 6 (IL6), IL6 (gene 3569)
Put plainly: LTEA_HepaRG_IL6: Life Technologies and Expression Analysis (LTEA) Assay for Interleukin 6 (IL6) using HepaRG (AID 2283509). In outline:
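HepaRG cells exposed in duplicate for 48 h to eight half-log concentrations, top 100 uM, in 0.5% DMSO serum-free induction medium. mRNA measured by qRT-PCR, normalized to ACTB, GAPDH and POLR2A. Bidirectional fit versus DMSO.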

Read-out in assay [11]: Interleukin 6 Receptor (IL6R), IL6R (gene 3570)
Put plainly: LTEA_HepaRG_IL6R: Life Technologies and Expression Analysis (LTEA) Assay for Interleukin 6 Receptor (IL6R) using HepaRG (AID 2283510).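 For AC50: TaqMan qRT-PCR signal normalized to ACTB GAPDH and POLR2A housekeeping genes.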 In outline:
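Concentration-response in human liver HepaRG cells: eight concentrations from 100 uM downward by half-logs, 48 h exposure, 0.5% DMSO vehicle. IL6R mRNA change measured by qRT-PCR and fitted in both directions relative to vehicle.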

Read-out in assay [12]: Potassium channel subfamily K member 1 (KCNK1), KCNK1 (gene 3775)
Put plainly: LTEA_HepaRG_KCNK1: Life Technologies and Expression Analysis (LTEA) Assay for Potassium channel subfamily K member 1 (KCNK1) using HepaRG (AID 2283511). Summed up:
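Differentiated HepaRG cells, 48 h exposure in serum-free induction medium with 0.5% DMSO; 8 concentrations, half-log from 100 uM, duplicate. KCNK1 mRNA by qRT-PCR, normalized to ACTB, GAPDH, POLR2A; bidirectional fit vs DMSO.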

Read-out in assay [13]: Keratin 19 (KRT19), KRT19 (gene 3880)
Put plainly: LTEA_HepaRG_KRT19: Life Technologies and Expression Analysis (LTEA) Assay for Keratin 19 (KRT19) using HepaRG (AID 2283512). Summed up:
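Gene-expression endpoint in the human liver line HepaRG after 48 h exposure to up to 100 uM test chemical with 0.5% DMSO vehicle; KRT19 mRNA by qRT-PCR, analyzed bidirectionally versus DMSO.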

Read-out in assay [14]: JUN Transcription Factor, JUN (gene 3725)
Put plainly: LTEA_HepaRG_JUN: Life Technologies and Expression Analysis (LTEA) Assay for JUN Transcription Factor using HepaRG (AID 2283513). Summed up:
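Human HepaRG liver cells receive test chemicals in 0.5% DMSO for 48 h across an eight-point range topping at 100 uM. Expression changes in JUN are scored in both directions against the DMSO vehicle.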

Read-out in assay [15]: Lipase C (LIPC), LIPC (gene 3990)
Put plainly: LTEA_HepaRG_LIPC: Life Technologies and Expression Analysis (LTEA) Assay for Lipase C (LIPC) using HepaRG (AID 2283514). Summed up: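 HepaRG cells, 48 h after plating, treated in duplicate for 48 h in serum-free induction medium over 8 half-log concentrations from 100 uM, 0.5% DMSO. LIPC mRNA by TaqMan qRT-PCR normalized to ACTB/GAPDH/POLR2A; bidirectional fit versus DMSO.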

Read-out in assay [16]: Lipoprotein lipase (LPL), LPL (gene 4023)
Put plainly: LTEA_HepaRG_LPL: Life Technologies and Expression Analysis (LTEA) Assay for Lipoprotein lipase (LPL) using HepaRG (AID 2283515). Summed up:
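Differentiated HepaRG cells, plated 48 h, then exposed 48 h in serum-free induction medium to 8 concentrations (top 100 uM, half-log steps) in 0.5% DMSO, duplicate. LPL mRNA measured by qRT-PCR, normalized to ACTB, GAPDH and POLR2A.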

Read-out in assay [17]: MicroRNA 122 (MIR122), gene 406906
Put plainly: LTEA_HepaRG_MIR122: Life Technologies and Expression Analysis (LTEA) Assay for MicroRNA 122 (MIR122) using HepaRG (AID 2283516). Note: the transcript read is the microRNA miR-122. Summed up: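 HepaRG, 48 h exposure, 8-pt half-log from 100 uM, 0.5% DMSO; TaqMan qRT-PCR; bidirectional fit vs DMSO.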

Read-out in assay [18]: Hypoxia-inducible factor 1-alpha (Homo sapiens) (UniProt Q16665)
Put plainly: LTEA_HepaRG_HIF1A: Life Technologies and Expression Analysis (LTEA) Assay for Hypoxia-inducible factor 1 (HIF1A) Trancription factor using HepaRG (AID 2283503).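 Note: HIF1A transcript by TaqMan qRT-PCR normalized to ACTB GAPDH and POLR2A.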 Summed up:
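HepaRG, 48 h exposure, 8-pt half-log series from 100 uM, 0.5% DMSO vehicle, duplicates. Readout: HIF1A transcript by qRT-PCR (Fluidigm array), housekeeping-normalised. Bidirectional curve fit vs DMSO baseline.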

Calls of active or inactive are those of the source. Rule for the calls: active = hit-call score of the fitted dose curve at least 0.9, where 1 is the maximum; inactive = score below 0.9.

Sequence of Hypoxia-inducible factor 1-alpha (Homo sapiens) (Q16665 whole entry, looked up): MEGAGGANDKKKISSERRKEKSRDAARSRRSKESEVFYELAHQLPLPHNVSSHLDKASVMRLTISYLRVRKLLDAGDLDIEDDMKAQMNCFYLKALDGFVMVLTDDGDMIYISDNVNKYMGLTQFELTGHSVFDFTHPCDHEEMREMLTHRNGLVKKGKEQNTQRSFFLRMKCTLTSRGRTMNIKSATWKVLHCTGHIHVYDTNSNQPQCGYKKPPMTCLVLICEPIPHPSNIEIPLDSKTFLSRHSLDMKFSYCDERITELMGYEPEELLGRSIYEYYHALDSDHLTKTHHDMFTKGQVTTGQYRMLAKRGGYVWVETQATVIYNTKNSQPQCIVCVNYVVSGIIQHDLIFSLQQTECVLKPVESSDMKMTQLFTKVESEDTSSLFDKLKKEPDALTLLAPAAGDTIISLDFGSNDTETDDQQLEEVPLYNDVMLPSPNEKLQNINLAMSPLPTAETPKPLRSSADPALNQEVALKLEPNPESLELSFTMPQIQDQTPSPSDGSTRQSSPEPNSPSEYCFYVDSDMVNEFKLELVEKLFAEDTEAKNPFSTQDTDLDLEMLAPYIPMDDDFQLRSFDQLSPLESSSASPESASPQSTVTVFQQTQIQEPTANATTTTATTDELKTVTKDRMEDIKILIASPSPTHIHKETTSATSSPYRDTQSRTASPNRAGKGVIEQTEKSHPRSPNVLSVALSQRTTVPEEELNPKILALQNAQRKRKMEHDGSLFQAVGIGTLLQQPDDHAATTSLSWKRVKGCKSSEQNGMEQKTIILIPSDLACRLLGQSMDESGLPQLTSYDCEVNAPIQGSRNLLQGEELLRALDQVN

Regarding `NS(=O)(=O)c1cc2c(cc1Cl)NCNS2(=O)=O`, the molecule was called inactive in [1], in assay [2], in assay [3], in [4], in [5] and in assay [6]. The molecule was called inactive (with HGF (gene 3082); in assay [7]; in assay [8]; in assay [9]; in assay [10]; in [11]). Further, the result in assay [12], in [13], in assay [14], in [15], in assay [16] and in assay [17] was inactive.
As to `CCCCC(CC)COC(=O)CC(C(=O)OCC(CC)CCCC)S(=O)(=O)O` (stereo unspecified), the AC50 was 82.2 µM (active) in assay [1]; 94.6 µM (active) in assay [2]; 79.7 µM (active) in [3]; 38.1 µM (active) in assay [5]; 79.6 µM (active) in [6]; 90.7 µM (active) in assay [9]. The concentration at half-maximal activity (AC50) is 91.4 µM (active) in [10], 77.6 µM (active) in assay [14] and 82.1 µM (active) in [16]. Besides, the molecule was called inactive (in [4]; in assay [18]; with HGF (gene 3082); in assay [7]; in assay [11]; in [12]). For the same molecule, the outcome in assay [13], in assay [15] and in [17] was inactive.
Regarding `C1CCC(SSC2CCCCC2)CC1`, the outcome in assay [1], in assay [2], in assay [3], in assay [4], in assay [5] and in assay [18] was inactive. For the same molecule, the call (in assay [6]; with HGF (gene 3082); in [7]; in assay [8]; in assay [9]; in assay [10]) was inactive. The outcome in assay [11], in [12], in [13], in [14], in assay [15] and in assay [16] was inactive. Moreover, the outcome in assay [17] was inactive.
As for `CC(C)c1ccc(C(=O)N=C(N)N)cc1S(C)(=O)=O`, the outcome in assay [1], in assay [18], in assay [6], in [10] and in assay [13] was inactive. Also, the AC50 in assay [2] is 0.336 µM (active); in assay [3], 0.441 µM (active); in assay [4], 0.446 µM (active); in assay [5], 7.39 µM (active); with HGF (gene 3082) it was 7.39 µM (active); in assay [7] it was 0.362 µM (active). The AC50 in assay [9] was 0.266 µM (active); in assay [11], 0.276 µM (active); in assay [12], 0.377 µM (active); in assay [14] it was 0.395 µM (active); in assay [15] it was 0.607 µM (active); in assay [16], 0.31 µM (active). Also, in assay [17], the AC50 is 0.334 µM (active).
For `C=CCc1ccc(O)c(OC)c1`, the call in assay [1], in assay [2], in assay [3], in assay [4], in [5] and in [18] was inactive. Moreover, the result (in [6]; with HGF (gene 3082); in assay [7]; in assay [9]; in [10]; in assay [11]) was inactive. Besides, the result in [12], in assay [13], in assay [14], in assay [15] and in [16] was inactive.
For the molecule `NC(=O)Cn1c(=O)cc(CCN2CCN(c3nccc4sccc34)CC2)c2ccc(F)cc21`, the half-maximal activity concentration (AC50) in [1] is 50 µM (active); in [5], 21.9 µM (active); in assay [18], 13.1 µM (active); in assay [6] it was 50 µM (active); in [8], 50 µM (active); in assay [9] it was 76.6 µM (active). Further, the AC50 in assay [15] and in [16] was 50 µM (active) throughout. In addition, the result (in assay [2]; in assay [3]; in assay [4]; with HGF (gene 3082); in assay [7]; in assay [10]) was inactive. In addition, the molecule was called inactive in [11], in assay [12], in assay [13] and in assay [14].
As for `C[C@]12C=CC(=O)C=C1CC[C@@H]1[C@@H]2C(=O)C[C@@]2(C)[C@H]1CC[C@]2(O)C(=O)CO`, the outcome in assay [1], in assay [2], in assay [3], in [4], in assay [5] and in [18] was inactive. For the same molecule, the outcome (in [6]; in the assay with HGF (gene 3082); in assay [7]; in assay [8]; in assay [9]; in assay [10]) was inactive. The molecule was called inactive in assay [11], in assay [12], in [13], in assay [15], in assay [16] and in assay [17].
